DRD3 agonist: qHTS of D3 Dopamine Receptor Agonist: qHTS. D3R DiscoveRx beta-arrestin cells, luminescence, 90 min. max activation, %. hit rate 0.58% among 410,000; in the data active = max activation above about 30%
Target sequence (P35462 whole entry, looked up): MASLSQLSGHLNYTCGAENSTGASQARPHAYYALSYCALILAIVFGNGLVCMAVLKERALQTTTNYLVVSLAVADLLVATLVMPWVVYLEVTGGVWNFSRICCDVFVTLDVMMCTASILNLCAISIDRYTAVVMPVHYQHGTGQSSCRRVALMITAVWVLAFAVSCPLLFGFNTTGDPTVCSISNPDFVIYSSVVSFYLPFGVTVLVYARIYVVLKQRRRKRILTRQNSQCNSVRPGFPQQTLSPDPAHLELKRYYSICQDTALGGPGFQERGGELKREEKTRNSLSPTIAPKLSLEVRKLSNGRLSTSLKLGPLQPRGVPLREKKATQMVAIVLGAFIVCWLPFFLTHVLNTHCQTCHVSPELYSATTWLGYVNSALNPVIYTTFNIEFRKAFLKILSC
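Cells at 1500/well, incubated overnight, then treated with pinned compounds (dopamine as control) for 90 min at 37 degrees C. DiscoveRx reagent added for 30 - 60 minutes at room temperature; luminescence read.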
DT40 TDP1 no CPT: qHTS for Inhibitors of human tyrosyl-DNA phosphodiesterase 1 (TDP1): qHTS in cells in absence of CPT. Potency, µM (titrated, usually from 46.2 µM), most hits filed as inhibitors. DT40 Tdp1-/- hTDP1 cells, no CPT, ATP luminescence, 48 h. hit rate 15% among 420,000. AID 686978, 2013; also: nearly all actives have a fitted effect of over 55% in size
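Growth of hTDP1-complemented DT40 Tdp1-knockout cells is measured by ATP luminescence after at least 48 hr compound exposure at 37 °C, with DMSO substituting for the 20 nM CPT used in the parallel screen.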
ClpP mod: qHTS Assay for Activators of ClpP | Potency, µM (highest dose often 57.5 µM) | purified B. subtilis ClpP, FRET peptide cleavage, 20 min | ATP-dependent Clp protease proteolytic subunit (Bacillus subtilis (strain 168)), P80244 | hit rate 1.9% among 340,000; active = well fitted falling curve with a large enough effect; inconclusive = small, poorly fitted or top-dose-only effect; inactive = no such curve, though single readings can be large or run the other way; also: the source files actives as falling curves though it sought activators and does not explain the sign; nearly all actives have a fitted effect of over 65% in size
Target sequence (P80244 whole entry, looked up): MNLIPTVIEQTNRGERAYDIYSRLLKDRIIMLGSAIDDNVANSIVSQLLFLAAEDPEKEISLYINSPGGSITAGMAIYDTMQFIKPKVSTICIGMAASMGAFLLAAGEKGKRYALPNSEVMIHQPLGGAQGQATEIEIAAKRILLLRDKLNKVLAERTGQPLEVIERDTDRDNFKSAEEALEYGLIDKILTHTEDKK
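FRET quenching reversal measured ClpP activation: 10 microg/mL B. subtilis ClpP at pH 8 with the FRET-FV decapeptide, read at 430 nm after 320 nm excitation. The 20-min minus 0-min signal was scaled between DMSO/no-enzyme wells and ADEP (5.8 microM final).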
D3 antag: qHTS of D3 Dopamine Receptor Antagonist: qHTS. D(3) dopamine receptor (Homo sapiens), P35462. D3R cells, DiscoveRx beta-arrestin luminescence, antagonist mode; stronger effect = lower value. max response, negative = inhibition, %. hit rate 2.5% among 360,000. AID 652054, 2013; in the data active = max response below about -50%; inconclusive = no clear call, values can overlap the other calls
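Cells expressing the human receptor were seeded at 1500 cells/well, incubated overnight at 37 degrees C in 5% CO2, then exposed to library compounds with dopamine controls for 90 minutes at 37 degrees C before luminescent detection.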
IL-1B inflam inh: qHTS for Inhibitors of Inflammasome Signaling: IL-1-beta AlphaLISA Primary Screen; THP-1 LPS/ATP IL-1B secretion, AlphaLISA, 16 h; stronger effect = lower value; activity change, % at 57.5 µM; hit rate 4.7% among 360,000; AID 743279, 2014; in the data active = activity change below about -50%; inconclusive = mostly about -30% to -49%
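Secreted IL-1B measured by AlphaLISA bead assay after 16 h compound exposure of THP-1 cells; compounds (final up to 57.5 uM) added 1 h before LPS (250 ng/mL) and ATP (1.25 mM) stimulation; lower signal means less secretion.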
TDP1 cell CPT: qHTS for Inhibitors of human tyrosyl-DNA phosphodiesterase 1 (TDP1): qHTS in cells in presence of CPT; chicken DT40 Tdp1-/-;hTDP1 cells + 20 nM CPT, ATP luminescence, 48 h; Potency, µM (series often up to 46.2 µM), most hits filed as inhibitors; hit rate 12% among 420,000; also: nearly all actives have a fitted effect of over 55% in size
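Cell growth measured by CellTiter-Glo luminescence after a minimum 48 h, 37 C compound exposure with 20 nM CPT in Tdp1-knockout DT40 cells stably expressing hTDP1, seeded 400/well; qHTS titration format.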
Of the large screens only hits and unclear results are named; the others gave an inactive call. Hits are enriched below; roughly 21% of the tested compounds scored in any of these assays. Unless noted, calls follow the shape of the dose curve; as a rule, active = well fitted inhibition curve with a large enough effect; inconclusive = small, poorly fitted or top-dose-only effect; inactive = flat fitted curve, though single readings scatter.

Oc1c(C(c2ccccc2Cl)N2CCCC2)sc2nc(-c3ccco3)nn12 (stereo not given)	DT40 TDP1 no CPT inconclusive, TDP1 cell CPT inconclusive (no result: D3 antag, IL-1B inflam inh)
COc1ccc(OCC(=O)N2c3ccccc3CC2C)c([N+](=O)[O-])c1 (stereo not given)	DT40 TDP1 no CPT inconclusive, TDP1 cell CPT inconclusive (no result: ClpP mod)
CCN1C(=O)N2C[C@H]3CON(C)[C@H]3C[C@H]2c2ccccc21	D3 antag inconclusive
COc1ccccc1CN(C)CC(=O)Nc1ccccc1-c1ccccc1	DT40 TDP1 no CPT 23µM, IL-1B inflam inh -82, TDP1 cell CPT inconclusive (no result: ClpP mod)
Cc1cccc(C)c1NC(=O)Cn1nnc(C(=O)NCc2ccc(F)cc2)c1N	none (no result: D3 antag, IL-1B inflam inh)
CCOC1OC(=O)C(Cl)=C1Nc1ccc(C)cc1C (stereo not given)	none
CCCCN1CCCC[C@H]1C(=O)Nc1c(C)cccc1C	none (no result: ClpP mod, D3 antag, IL-1B inflam inh)
Cc1onc(-c2ccccc2)c1C(=O)N1CCN(c2ccc([N+](=O)[O-])cc2)CC1	DT40 TDP1 no CPT 20.6µM, TDP1 cell CPT inconclusive
C/C=C/c1ccc(OCCOCCNCc2ccccc2)c(OC)c1	DT40 TDP1 no CPT 18µM, IL-1B inflam inh inconclusive, TDP1 cell CPT inconclusive
COC(=O)/C=C\C(C#N)(C#N)N=Cc1ccc(OC)cc1	DT40 TDP1 no CPT 0.65µM, D3 antag inconclusive, TDP1 cell CPT 1.3µM
CN1CCN(S(=O)(=O)c2ccc(NC(=S)NC(=O)C3CCC3)cc2)CC1	DT40 TDP1 no CPT inconclusive, D3 antag inconclusive
CCOC(=O)c1ccc(NC(=O)C2CCCN(c3ncnc4onc(-c5ccc(F)cc5)c34)C2)cc1 (stereo not given)	DT40 TDP1 no CPT 15µM, ClpP mod inconclusive, TDP1 cell CPT 21µM (no result: D3 antag, IL-1B inflam inh)
Cc1nc2nc(C)c(NS(=O)(=O)c3ccc(Cl)s3)c(=O)n2[nH]1	none (no result: ClpP mod)
O=S(=O)(Nc1ccc(Cl)cc1)c1cccc(S(=O)(=O)c2ccc(Cl)c(Cl)c2)c1	DT40 TDP1 no CPT inconclusive, TDP1 cell CPT inconclusive (no result: D3 antag, IL-1B inflam inh)
CCN(c1ccc(NC(=O)CCc2nc3sc4c(c3c(=O)[nH]2)CCCC4)cc1)C(C)C	DT40 TDP1 no CPT 23µM, TDP1 cell CPT 29µM
COc1cc(CC(=O)OCC(=O)c2ccc3c(c2)OCCO3)cc(OC)c1OC	DT40 TDP1 no CPT 1.3µM, TDP1 cell CPT 1.3µM
CC(C)Cn1c(N)c(C(=O)CSc2ncccn2)c(=O)n(C)c1=O	DT40 TDP1 no CPT 10µM, TDP1 cell CPT inconclusive
NC(=O)C1CCN(C(=O)COc2ccc(S(=O)(=O)NC3CCCC3)cc2)CC1	none (no result: ClpP mod)
N=C1C=CC(=C(c2ccc(N)cc2)c2ccc(N)cc2)C=C1	DT40 TDP1 no CPT 3.3µM, D3 antag inconclusive, TDP1 cell CPT 2.9µM
CC(=O)Nc1ccc(CN2CCN(CCC(C)C)C(CCO)C2)cc1 (stereo not given)	none (no result: ClpP mod)
Cc1c(C(=O)Nc2ccc(F)c(F)c2)oc2ccc(S(=O)(=O)N3CCC4(CC3)OCCO4)cc12	DRD3 agonist 31, DT40 TDP1 no CPT 12µM, TDP1 cell CPT 13µM (no result: D3 antag, IL-1B inflam inh)
COc1ccc(-c2cc(C)no2)cc1S(=O)(=O)N1CCOc2ccc(Cl)cc21	DT40 TDP1 no CPT inconclusive, TDP1 cell CPT inconclusive
CCN(CC)CCN(C(=O)c1ccc2c(c1)OCCO2)c1nc2ccc(C)cc2s1	IL-1B inflam inh -51, TDP1 cell CPT inconclusive
CCCc1cnc2c(c1SCC(=O)Nc1ccccc1OCC)c(=O)n(C)c(=O)n2C	none (no result: D3 antag, IL-1B inflam inh)
Clc1ccc2c(SCC3CO3)c3ccccc3nc2c1 (stereo not given)	DT40 TDP1 no CPT 1.2µM, ClpP mod 32µM, D3 antag -91, IL-1B inflam inh inconclusive, TDP1 cell CPT 0.46µM
COc1ccc(CCNC(=O)CCCCn2c(=O)c3ccccc3n(Cc3cc(C)ccc3C)c2=O)cc1OC	none (no result: D3 antag, IL-1B inflam inh)
NNC(=O)CCn1c2ccccc2c2ccccc21	DT40 TDP1 no CPT inconclusive
CCCOc1ccc(CC2C(=O)Nc3ccc(Br)cc32)cc1 (stereo not given)	DT40 TDP1 no CPT 18µM, TDP1 cell CPT inconclusive (no result: D3 antag, IL-1B inflam inh)
CCOC(=O)c1cc2c(=O)n3ccccc3nc2n(CC2CCCO2)c1=NC(=O)c1ccc(OCC)cc1 (stereo not given)	DT40 TDP1 no CPT 5.8µM, TDP1 cell CPT 6.5µM (no result: D3 antag, IL-1B inflam inh)
Cc1ccc(NC(=O)Cn2nnc(C(=O)Nc3ccc(C)c(C)c3)c2N)cc1	D3 antag -66
CCOC(=O)c1cc2c(=O)n3ccccc3nc2n(CC2CCCO2)c1=NC(=O)c1cccc(C(F)(F)F)c1 (stereo not given)	none (no result: D3 antag, IL-1B inflam inh)
O=C(Nc1ccccc1)Nc1cccc(-c2cn3cccnc3n2)c1	DT40 TDP1 no CPT inconclusive (no result: ClpP mod)
CCC(=O)c1ccc(OCC(=O)NCC2COc3ccccc3O2)cc1 (stereo not given)	none
CCOC(=O)c1cc2c(=O)n3ccccc3nc2n(CC2CCCO2)c1=NC(=O)c1ccc(OC)cc1OC (stereo not given)	DT40 TDP1 no CPT 16µM, TDP1 cell CPT inconclusive (no result: D3 antag, IL-1B inflam inh)
COc1cc2c(cc1OC)C(C)N(C(=O)Nc1ccccc1)CC2 (stereo not given)	DT40 TDP1 no CPT 4.1µM, TDP1 cell CPT 3.7µM
COc1ccc(Cl)cc1C(=O)NC(C)C	none (no result: ClpP mod)
Cc1cc(C)c(S(=O)(=O)Nc2ccc(O)c(Sc3ncn[nH]3)c2)cc1C	DT40 TDP1 no CPT inconclusive, D3 antag inconclusive
COc1cc2c(cc1OC)C(c1ccc3c(c1)OCO3)C1=C(CC(C)(C)CC1=O)N2 (stereo not given)	DT40 TDP1 no CPT inconclusive, IL-1B inflam inh -54, TDP1 cell CPT inconclusive
O=[N+]([O-])c1ccc(O)c(NC(=S)Nc2ccccc2)c1	D3 antag -78
O=C(Nc1ccccn1)c1ccc(S(=O)(=O)N2CCCCCC2)cc1	ClpP mod inconclusive
CCC(=O)N1CCN(c2nnc(-c3ccccc3)c3ccccc23)CC1	none
COc1cc(C2NC(C(=O)O)Cc3c2[nH]c2ccccc32)cc(OC)c1OC (stereo not given)	none
CSc1cccc(CN2CCN(CCc3ccccc3)C(CCO)C2)c1 (stereo not given)	DT40 TDP1 no CPT inconclusive, D3 antag -114, TDP1 cell CPT inconclusive
COc1ccccc1N1CCN(CC(=O)Nc2cc(F)ccc2C)CC1	DT40 TDP1 no CPT inconclusive, D3 antag -83, IL-1B inflam inh inconclusive, TDP1 cell CPT inconclusive
Cc1nn(C)c(C)c1CNC(=O)c1cnn2c1NC(c1ccccc1)CC2C(F)(F)F (stereo not given)	TDP1 cell CPT inconclusive
NS(=O)(=O)c1ccc(CCNC(=O)CSc2nc3ccsc3c(=O)n2Cc2ccccn2)cc1	none
Cc1nn(C)cc1CN(C)C(=O)c1nn2c(c1Cl)NC(c1cccs1)CC2C(F)(F)F (stereo not given)	DT40 TDP1 no CPT 13µM, D3 antag inconclusive, TDP1 cell CPT inconclusive
Cc1cnc(SCC2CCCO2)nc1C1CCCN(C(=O)C2=NNC(=O)CC2)C1 (stereo not given)	none (no result: DRD3 agonist, ClpP mod, D3 antag, IL-1B inflam inh)

Bioassay records: PubChem BioAssay, National Center for Advancing Translational Sciences (NCATS)
